In PubChem BioAssay (EPA / NIEHS):
Where “and” joins values, the source holds several entries; their conditions need not be identical. Equal entries are not always repeated. Some compounds were tested as several samples or in several runs, with calls that do not always agree. Calls of active or inactive are those of the source. Rule for the calls: active = hit-call score of the fitted dose curve at least 0.9, where 1 is the maximum; inactive = score below 0.9.

Key:
[1] = APR_HepG2_P-H2AX_72hr: Apredica 72-hour HepG2 Assay for H2AX Phosphorylation (AID 2282916); settings: imaging, actives raise or lower the signal;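 note: phospho-histone H2A.x immunostain intensity per cell marking DNA damage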
How it was run: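 Phospho-histone H2A.x immunofluorescence, multiplexed with Hoechst and c-Jun, quantified by high-content imaging. Compounds applied to HepG2 for 72 h across ten concentrations (0.39–200 uM, 0.5% DMSO), in duplicate; DMSO baseline.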

[2] = APR_HepG2_MitoticArrest_72hr: Apredica 72-hour HepG2 Assay for Mitotic Arrest (AID 2282918); settings: high-content imaging, actives raise or lower the signal
How it was run: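 Using high-content imaging of fixed HepG2 cells, phospho-histone H3 signal was measured following a 72 hr incubation with ten-point compound dilutions up to 200 uM. DMSO served as the negative control and baseline for bidirectional curve fitting.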

[3] = APR_HepG2_MicrotubuleCSK_72hr: Apredica 72-hour HepG2 Assay for Microtubule CSK Stabilty (AID 2282919); settings: HepG2 microtubule cytoskeleton, high-content imaging, actives raise or lower the signal
How it was run: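 Ten-point dosing (0.39–200 uM, 0.5% DMSO) of HepG2 for 72 hr, with taxol as the cytoskeletal positive control. The cells were formaldehyde-fixed and then stained with alpha-tubulin/Cy5 and Hoechst. Imaging at 20x used a −2 um Z offset for tubulin.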

[4] = APR_HepG2_P-H2AX_24hr: Apredica 24-hour HepG2 Assay for H2AX Phosphorylation (AID 2282920); settings: high-content imaging, actives raise or lower the signal
How it was run: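 Human HepG2 liver cells, treated 24 hr with test chemicals (0.39–200 uM, final DMSO 0.5% v/v), are fixed and co-stained for phospho-H2A.x and c-Jun with Hoechst. Imaged intensity is fitted in both directions against DMSO controls.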

[5] = APR_HepG2_StressKinase_72hr: Apredica 72-hour HepG2 Assay for Stress Kinase (AID 2282921); settings: HepG2 stress kinase (phospho-c-Jun) imaging, actives raise or lower the signal
How it was run: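 Stress kinase signal is phospho-c-Jun immunofluorescence (1:500 primary, Cy3 secondary) in fixed, permeabilized human HepG2 cells imaged at 20x. Exposure lasted 72 hr over ten concentrations from 0.39 to 200 uM, 0.5% DMSO, in duplicate. Bidirectional fit versus DMSO.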

[6] = APR_HepG2_StressKinase_24hr: Apredica 24-hour HepG2 Assay for Stress Kinase (AID 2282922); settings: HepG2 stress kinase (phospho-c-Jun) imaging, actives raise or lower the signal
How it was run: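 After 24 hr compound treatment (up to 200 uM, final DMSO 0.5% v/v), HepG2 cells are fixed and multiplex-labeled; phospho-c-Jun intensity is captured by high-content fluorescence imaging and analyzed relative to DMSO.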

[7] = APR_HepG2_p53Act_72hr: Apredica 72-hour HepG2 Assay for p53 Activation (AID 2282923); settings: high-content imaging, actives raise or lower the signal;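 note: average cellular p53 protein immunofluorescence intensity in HepG2 cells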
How it was run: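 After 72 h with compound (ten points, 0.39 to 200 uM, final DMSO 0.5% v/v), fixed HepG2 cells were labelled with sheep anti-p53 and Hoechst 33342 and imaged; gain or loss versus DMSO scored.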

[8] = APR_HepG2_MitoMass_72hr: Apredica 72-hour HepG2 Assay for Mitochondrial Mass (AID 2282924); settings: high-content imaging, actives raise or lower the signal;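 note: MitoTracker Red CMXRos stain intensity per cell imaged as mitochondrial mass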
How it was run: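 Steps: treat HepG2 72 hr (0.39–200 uM, duplicate wells); load MitoTracker Red CMXRos, 250 nM, 30 min; fix with 3.7% formaldehyde, permeabilise with 0.5% Triton X-100; capture images, nuclei via Hoechst 33342; fit bidirectionally against DMSO.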

[9] = APR_HepG2_NuclearSize_72hr: Apredica 72-hour HepG2 Assay for Nuclear Size (AID 2282925); settings: high-content imaging, actives raise or lower the signal
How it was run: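 Compounds (0.39–200 uM, final DMSO 0.5%) were applied to HepG2 for 72 hr. Cells were then formaldehyde-fixed, permeabilized and labelled with Hoechst 33342. Nuclear diameter was quantified from six images per well.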

[10] = ATG_CRE_CIS: Attagene CIS-FACTORIAL HepG2 Assay for human cAMP Responsive Element (CRE) binding protein 3 (AID 2282926); settings: HepG2 CRE cis-reporter, Attagene multiplexed mRNA; actives raise or lower the signal
How it was run: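 Liver-derived HepG2, transfected with a CRE-containing reporter panel, exposed 24 h; transcript levels sized and quantified by capillary electrophoresis of labelled amplicons; signal changes either way referenced to vehicle.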

[11] = target: CCAAT/enhancer-binding protein beta (Homo sapiens) (UniProt P17676); assay: ATG_C_EBP_CIS: Attagene CIS-FACTORIAL HepG2 Assay for human CCAAT/Enhancer Binding Protein (C/EBP) beta (AID 2282927); settings: HepG2 Attagene cis-factorial transcription factor reporter; actives raise or lower the signal
How it was run: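 RT-PCR/capillary electrophoresis fluorescence of reporter mRNA, 24 h post-dose, in HepG2 cells carrying transfected cis-promoter reporter units. Bidirectional curve fitting against DMSO baseline captures gain or loss of signal.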

[12] = ATG_CMV_CIS: Attagene CIS-FACTORIAL HepG2 Assay for human CMV (Internal Marker) (AID 2282928); settings: HepG2 CMV promoter reporter, transcription factor profiling; actives raise or lower the signal;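 note: endpoint acts as a background internal control marker rather than a target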
How it was run: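 Bidirectional fits against DMSO are applied to reporter mRNA, read by RT-PCR with capillary electrophoresis, from HepG2 cells exposed 24 h. The endpoint serves as an internal CMV background marker within the cis-factorial reporter panel.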

[13] = target: Aryl hydrocarbon receptor (Homo sapiens) (UniProt P35869); assay: ATG_Ahr_CIS: Attagene CIS-FACTORIAL HepG2 Assay for human Aryl Hydrocarbon Receptor (Ahr) (AID 2282930); settings: HepG2 AhR cis-factorial reporter transcription; actives raise or lower the signal
How it was run: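 HepG2 cells transiently transfected with cis-element-driven multiplexed reporter transcription units; endogenous transcription factor activity measured as reporter mRNA 24 h after dosing. RT-PCR, 6-FAM labelling, HpaI digestion, capillary electrophoresis; bidirectional fitting versus DMSO baseline.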

[14] = ATG_AP_1_CIS: Attagene CIS-FACTORIAL HepG2 Assay for human Activator Protein 1 (AP-1) (AID 2282931); settings: HepG2 Attagene cis-factorial AP-1 reporter mRNA; actives raise or lower the signal
How it was run: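 Cis-regulated reporter units transiently expressed in HepG2 report endogenous transcription-factor activity. Signal: reporter mRNA at 24 h, via RT-PCR and fluorescent capillary electrophoresis. Endpoint derived by bidirectional fitting, DMSO as negative control.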

[15] = ATG_AP_2_CIS: Attagene CIS-FACTORIAL HepG2 Assay for human Activator Protein 2 (AP-2) (AID 2282932); settings: HepG2 AP-2 cis-reporter, Attagene transcription factor profiling; actives raise or lower the signal
How it was run: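 Cells (HepG2) transfected with promoter-driven reporter constructs, treated 24 h. Total RNA reverse-transcribed, reporter cDNA PCR-amplified, FAM-labelled by primer extension, digested, resolved by capillary electrophoresis. Activity fitted both directions versus DMSO.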

[16] = target: Retinoic acid receptor alpha (Homo sapiens) (UniProt P10276); assay: ATG_DR5_RAR_CIS: Attagene CIS-FACTORIAL HepG2 Assay for human Retinoic Acid Receptor Alpha (RARE), DR5 submotif (AID 2282934); settings: HepG2 Attagene cis-factorial RARE DR5 reporter, mRNA; actives raise or lower the signal;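 for AC50: reporter responds to endogenous RAR alpha beta and gamma in HepG2 not RARA alone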
How it was run: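 HepG2 cells transiently transfected with multiplexed reporter units under cis (DR5 RARE) promoters, so endogenous transcription factor activity is measured. After 24 h compound exposure, reporter mRNA is quantified by RT-PCR with fluorescent labelling and capillary electrophoresis; bidirectional fitting versus DMSO.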

[17] = target: Transcription factor E2F1 (Homo sapiens) (UniProt Q01094); assay: ATG_E2F_CIS: Attagene CIS-FACTORIAL HepG2 Assay for human E2F Transcription Factor 1 (AID 2282935); settings: HepG2 Attagene cis-reporter, E2F reporter RNA transcripts; actives raise or lower the signal
How it was run: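 First, HepG2 cells were transfected with reporter transcription units. Next, they were dosed for 24 h. Then RNA was isolated, converted to cDNA, PCR-amplified, FAM-labeled, HpaI-digested and analyzed by capillary electrophoresis.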

[18] = ATG_DR4_LXR_CIS: Attagene CIS-FACTORIAL HepG2 Assay for human Liver X Receptor (LXR), DR4 submotif (AID 2282929); settings: HepG2 Attagene DR4 cis-reporter, mRNA transcription; actives raise or lower the signal
How it was run: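 DR4 cis-reporter in HepG2, 24 h exposure. Detection: RT-PCR, 6-FAM labelling, CE fragment analysis. Endpoint fitted bidirectionally, DMSO = baseline.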

[19] = ATG_BRE_CIS: Attagene CIS-FACTORIAL HepG2 Assay for human Bone Morphogenetic Protein (BMP) Response Element (BRE) (AID 2282933); settings: HepG2 BMP response element reporter, Attagene transcription factor profiling; actives raise or lower the signal
How it was run: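 Gain- or loss-of-signal was derived by bidirectional fitting against DMSO controls. The signal came from reporter mRNA, measured by RT-PCR and capillary electrophoresis, in HepG2 cells transiently carrying multiple reporter units and dosed for 24 h.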

Measured: AC50

Chain of CCAAT/enhancer-binding protein beta (Homo sapiens) (P17676 whole entry, looked up): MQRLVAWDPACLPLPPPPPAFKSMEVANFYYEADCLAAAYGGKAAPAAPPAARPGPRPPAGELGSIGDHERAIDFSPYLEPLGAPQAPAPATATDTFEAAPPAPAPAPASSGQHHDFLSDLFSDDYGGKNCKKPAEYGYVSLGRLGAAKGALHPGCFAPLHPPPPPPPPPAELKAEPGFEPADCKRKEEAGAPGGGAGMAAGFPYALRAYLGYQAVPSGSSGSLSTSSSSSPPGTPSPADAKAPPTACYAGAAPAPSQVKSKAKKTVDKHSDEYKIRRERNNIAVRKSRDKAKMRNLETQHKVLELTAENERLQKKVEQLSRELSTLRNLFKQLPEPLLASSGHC
Chain of Transcription factor E2F1 (Homo sapiens) (Q01094 whole entry, looked up): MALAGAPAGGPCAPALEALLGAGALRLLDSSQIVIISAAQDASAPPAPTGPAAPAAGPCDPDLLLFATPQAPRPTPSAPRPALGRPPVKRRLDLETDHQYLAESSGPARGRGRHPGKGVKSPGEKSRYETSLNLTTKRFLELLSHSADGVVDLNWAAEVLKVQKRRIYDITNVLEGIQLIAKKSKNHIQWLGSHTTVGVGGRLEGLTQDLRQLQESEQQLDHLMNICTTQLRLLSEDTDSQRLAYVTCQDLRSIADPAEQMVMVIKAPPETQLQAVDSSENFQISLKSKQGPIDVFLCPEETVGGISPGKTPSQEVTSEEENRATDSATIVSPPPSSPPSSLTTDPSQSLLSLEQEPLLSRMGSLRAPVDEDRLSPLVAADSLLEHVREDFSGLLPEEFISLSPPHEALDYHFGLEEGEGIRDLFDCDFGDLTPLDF
Chain of Retinoic acid receptor alpha (Homo sapiens) (P10276 whole entry, looked up): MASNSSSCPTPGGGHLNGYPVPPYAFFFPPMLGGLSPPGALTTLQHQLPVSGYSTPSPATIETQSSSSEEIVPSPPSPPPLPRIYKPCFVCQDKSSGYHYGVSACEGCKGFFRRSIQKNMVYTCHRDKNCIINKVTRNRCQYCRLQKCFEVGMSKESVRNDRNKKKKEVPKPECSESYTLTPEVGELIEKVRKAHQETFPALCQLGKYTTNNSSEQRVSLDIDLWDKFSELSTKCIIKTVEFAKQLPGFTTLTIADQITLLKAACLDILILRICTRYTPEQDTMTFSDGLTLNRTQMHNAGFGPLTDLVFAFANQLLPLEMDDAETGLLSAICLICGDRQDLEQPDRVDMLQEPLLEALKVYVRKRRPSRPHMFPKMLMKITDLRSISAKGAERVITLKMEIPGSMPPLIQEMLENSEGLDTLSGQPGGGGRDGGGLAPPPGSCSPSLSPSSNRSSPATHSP
Chain of Aryl hydrocarbon receptor (Homo sapiens) (P35869 whole entry, looked up): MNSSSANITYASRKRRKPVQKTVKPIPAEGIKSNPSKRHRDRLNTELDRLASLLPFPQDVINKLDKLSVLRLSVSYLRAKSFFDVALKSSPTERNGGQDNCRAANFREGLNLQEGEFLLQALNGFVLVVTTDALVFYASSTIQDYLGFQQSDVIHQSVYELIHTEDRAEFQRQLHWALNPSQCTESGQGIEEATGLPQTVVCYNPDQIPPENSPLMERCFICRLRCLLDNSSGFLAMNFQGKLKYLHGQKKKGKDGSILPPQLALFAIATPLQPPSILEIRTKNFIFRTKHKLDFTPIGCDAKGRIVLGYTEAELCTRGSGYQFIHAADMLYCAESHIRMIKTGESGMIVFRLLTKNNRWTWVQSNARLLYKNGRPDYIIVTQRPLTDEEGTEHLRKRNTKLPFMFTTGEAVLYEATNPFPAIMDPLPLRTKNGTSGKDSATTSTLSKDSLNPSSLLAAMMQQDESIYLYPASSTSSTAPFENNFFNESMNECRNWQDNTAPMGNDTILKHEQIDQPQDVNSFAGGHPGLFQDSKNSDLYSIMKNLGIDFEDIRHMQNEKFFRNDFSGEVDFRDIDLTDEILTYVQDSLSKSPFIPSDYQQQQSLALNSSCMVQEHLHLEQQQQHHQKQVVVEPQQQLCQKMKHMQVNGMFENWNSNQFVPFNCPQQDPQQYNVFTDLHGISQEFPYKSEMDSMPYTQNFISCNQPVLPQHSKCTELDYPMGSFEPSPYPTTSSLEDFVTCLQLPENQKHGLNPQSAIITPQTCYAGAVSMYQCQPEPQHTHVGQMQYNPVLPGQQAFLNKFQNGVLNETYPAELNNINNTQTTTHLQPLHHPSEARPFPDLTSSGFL

N#CC(Br)(Br)C(N)=O
active: [13] 55.2 µM
not listed: [18] | [19]
inactive: all other assays above

c1ccc2c(c1)oc1ccccc12
active: [2] 0.0888 µM
not listed: [9] | [13] | [16] | [17] | [18] | [19]
inactive: all other assays above

Nc1ccc(Cl)cc1N
active: [1] 5.9 µM | [2] 2.4 µM | [3] 3.83 µM | [4] 1.2 µM | [7] 3.54 µM | [12] 6.32 µM | [13] 0.431 µM | [14] 9.15 µM
not listed: [9] | [17] | [19]
inactive: all other assays above

c1ccc(NNc2ccccc2)cc1
active: [1] 100 µM | [2] 100 µM | [7] 98.9 µM | [8] 150 µM | [18] 100 µM
not listed: [9] | [13]
inactive: all other assays above

CCCCC(CC)COC(=O)c1ccc(C(=O)OCC(CC)CCCC)c(C(=O)OCC(CC)CCCC)c1 (stereo not drawn)
not listed: [9] | [17] | [18]
inactive: all other assays above

ClC1=C(Cl)[C@]2(Cl)[C@H]3[C@H]([C@@H]4C=C[C@H]3C4)[C@@]1(Cl)C2(Cl)Cl
active: [1] 42.6 µM | [2] 32.9 µM | [4] 50.7 µM | [5] 53.4 µM | [7] 45.3 µM | [12] 45.6 µM | [14] 46.9 µM
not listed: [9] | [16] | [17] | [18]
inactive: all other assays above

OCCOCCO
active: [14] 0.00963 µM
not listed: [7] | [9] | [17] | [18]
inactive: all other assays above

CCN(CC)N=O
not listed: [9] | [17] | [19]
inactive: all other assays above

Oc1ccccc1Cl
not listed: [9] | [16] | [17] | [18]
inactive: all other assays above

CCNS(=O)(=O)C(F)(F)C(F)(F)C(F)(F)C(F)(F)C(F)(F)C(F)(F)C(F)(F)C(F)(F)F
inactive: [6] | [8] | [11] | [12] | [18] | [13] | [14] | [15] | [16] | [17]
active: [1] 100 µM | [2] 72.5 µM | [3] 77.6 µM | [4] 68.5 µM | [5] 112 µM | [10] 45.3 µM and 16.1 µM and 15.7 µM | [14] 29.9 µM and 75.2 µM | [16] 96.5 µM

CCOC(=O)[C@]1(c2ccccc2)Oc2ccccc2[C@@H]1N
active: [1] 112 µM | [2] 90.8 µM | [4] 120 µM | [5] 109 µM | [10] 20.3 µM | [11] 33 µM | [12] 33 µM | [14] 40 µM | [15] 55.1 µM | [16] 13.6 µM
inactive: [3] | [6] | [8] | [13]

O=P(OCCCl)(OCCCl)OCCCl
not listed: [2] | [3] | [8]
inactive: all other assays above

c1ccc2c(c1)-c1cccc3cccc-2c13
active: [1] 108 µM | [2] 87.1 µM
not listed: [13] | [17] | [18] | [19]
inactive: all other assays above
